DT40 TDP1 CPT: growth inhibition of DT40 Tdp1-/-;hTDP1 cells with camptothecin (screen for TDP1 inhibitors); chicken DT40 Tdp1-/-;hTDP1 cells + 20 nM CPT, ATP luminescence, 48 h; Potency, µM (series often up to 46.2 µM), actives largely listed as inhibitors; hit rate 12% among 420,000; note: nearly all actives have a fitted effect of over 55% in size
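Chicken DT40 Tdp1-/- cells complemented with human TDP1, 400 cells/well, exposed to compounds plus 20 nM camptothecin for at least 48 h at 37 C; viability read as ATP content by CellTiter-Glo luminescence.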
DT40 TDP1 no CPT: qHTS for Inhibitors of human tyrosyl-DNA phosphodiesterase 1 (TDP1): qHTS in cells in absence of CPT; Potency, µM (top dose mostly 46.2 µM), usual class: inhibitors; DT40 Tdp1-/- hTDP1 cells, no CPT, ATP luminescence, 48 h; AID 686978, 2013; hit rate 15% among 420,000; note: nearly all actives have a fitted effect of over 55% in size
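No-CPT arm: Tdp1-/-;hTDP1 DT40 cells (400/well) plus compounds, incubated ≥48 hr at 37 °C. Readout CellTiter-Glo luminescence.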
12-LOX inh: inhibitors of human 12S-lipoxygenase ALOX12. P18054. purified 12hLO, xylenol orange hydroperoxide absorbance. Potency, µM (titrated, usually from 108 µM), usual class: inhibitors. hit rate 1.1% among 580,000
Target sequence (P18054 whole entry, looked up): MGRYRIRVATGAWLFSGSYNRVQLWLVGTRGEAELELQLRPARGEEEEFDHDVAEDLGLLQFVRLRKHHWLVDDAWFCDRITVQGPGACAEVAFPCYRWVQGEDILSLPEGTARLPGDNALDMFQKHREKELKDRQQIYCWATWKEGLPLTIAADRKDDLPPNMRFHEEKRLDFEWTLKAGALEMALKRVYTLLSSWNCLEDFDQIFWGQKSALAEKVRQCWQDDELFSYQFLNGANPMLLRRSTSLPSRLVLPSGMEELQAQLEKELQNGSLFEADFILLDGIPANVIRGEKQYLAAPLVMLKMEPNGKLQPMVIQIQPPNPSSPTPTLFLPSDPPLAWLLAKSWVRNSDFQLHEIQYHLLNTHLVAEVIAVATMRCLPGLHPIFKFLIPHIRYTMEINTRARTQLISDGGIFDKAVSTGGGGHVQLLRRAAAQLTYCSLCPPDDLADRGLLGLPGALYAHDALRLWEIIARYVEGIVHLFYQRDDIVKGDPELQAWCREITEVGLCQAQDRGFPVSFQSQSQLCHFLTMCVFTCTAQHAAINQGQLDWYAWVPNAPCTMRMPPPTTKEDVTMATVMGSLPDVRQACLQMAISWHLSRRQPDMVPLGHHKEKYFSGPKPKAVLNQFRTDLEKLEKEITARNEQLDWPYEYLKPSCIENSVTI
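Purified human 12hLO (150 nM final) in 25 mM Hepes, 0.01% Triton X-100, pH 7.0 was preincubated 15 min at room temperature with compound. Then 40 uM arachidonic acid was added, 30 min. Hydroperoxide was read by Fe-XO absorbance ratio 573/405 nm.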
HT1080-NT tox: kills 2HG-producing HT-1080-NT fibrosarcoma cells; HT-1080-NT fibrosarcoma viability, CellTiter-Glo ATP luminescence, 48 h; Potency, µM (highest dose often 46.1 µM), usual class: cytotoxic; hit rate 1.6% among 360,000; AID 686970;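 note: NT is the 2HG producing partner of a matched IDH1 knockdown line; nearly all actives have a fitted effect of over 55% in size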
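750 cells/well, RPMI + 5% FBS; 2 h settle, compound pin-transfer, 48 h at 37 degrees C. CellTiter-Glo 10 min RT, luminescence. Normalized to DMSO and media-only wells.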
IL-1B inflam inh: blocks inflammasome-driven IL-1 beta release | activity change, % at 57.5 µM | hit rate 4.7% among 360,000 | THP-1 LPS/ATP IL-1B secretion, AlphaLISA, 16 h; active compounds read low; in the data active = activity change below about -50%; inconclusive = mostly about -30% to -49%
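Secreted IL-1B measured by AlphaLISA bead assay after 16 h compound exposure of THP-1 cells; compounds (final up to 57.5 uM) added 1 h before LPS (250 ng/mL) and ATP (1.25 mM) stimulation; lower signal means less secretion.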
HT1080 IDH1KD tx: kills HT-1080 cells with IDH1 knockdown; Potency, µM (series often up to 46.1 µM), most hits filed as cytotoxic; HT-1080 IDH1 knockdown viability, ATP luminescence, 48 h; hit rate 2% among 360,000
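In this qHTS, HT-1080 cells depleted of IDH1 are exposed for 48 h at 37 °C to compound titrations. Toxicity is scored from CellTiter-Glo luminescence, with DMSO as full viability and medium alone as none.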
A number is an active result; [ ] = remark or other dose. The full list was thinned out, with hits kept by preference. Unless noted, calls come from the whole dose curve; as a rule, active = well fitted curve in the direction sought with a large enough effect; inconclusive = small, poorly fitted or top-dose-only effect, or another doubt; inactive = no such curve, though single readings can be large; an effect the other way counts as inactive or inconclusive.

What do the screens show for `Fc1ccc(-c2ccnc(=S)[nH]2)cc1`?
DT40 TDP1 CPT: 21µM; DT40 TDP1 no CPT: inconclusive; 12-LOX inh: inconclusive; HT1080-NT tox: inactive; IL-1B inflam inh: inactive; HT1080 IDH1KD tx: inactive

Results for Cc1cnc(NC(=O)CCCc2nc3ccccc3s2)s1 ?
DT40 TDP1 CPT: 15µM; DT40 TDP1 no CPT: 23µM; 12-LOX inh: inconclusive; HT1080-NT tox: inconclusive; IL-1B inflam inh: inactive; HT1080 IDH1KD tx: inconclusive

Results for Cc1ccc2cc3c(N)nn(C(=O)c4cccc(F)c4)c3nc2c1 ?
DT40 TDP1 CPT: inconclusive; DT40 TDP1 no CPT: 7.3µM; 12-LOX inh: inactive

What do the screens show for `O=[N+]([O-])c1cccc2nc3ccccc3c(NCCCn3ccnc3[N+](=O)[O-])c12`?
DT40 TDP1 CPT: 0.146µM; DT40 TDP1 no CPT: 0.184µM; 12-LOX inh: inactive; HT1080-NT tox: inconclusive; IL-1B inflam inh: -101.5; HT1080 IDH1KD tx: 0.082µM

Results for Cc1oc(-c2ccc(Cl)cc2)nc1CS(=O)CC(=O)NCCCN1CCN(Cc2ccccc2)CC1 (stereo not drawn) ?
DT40 TDP1 CPT: 15µM; DT40 TDP1 no CPT: inconclusive; 12-LOX inh: inactive; HT1080-NT tox: inconclusive; IL-1B inflam inh: -80; HT1080 IDH1KD tx: inconclusive

Results for Cn1nc(CC(=O)Nc2ccc(F)cc2Cl)c2ccccc2c1=O ?
12-LOX inh: inactive

What do the screens show for `COc1ccc(NC(=S)NNc2ccc([N+](=O)[O-])cc2S(=O)(=O)Nc2ccc(C)cc2C)cc1`?
DT40 TDP1 CPT: inactive; DT40 TDP1 no CPT: inconclusive; 12-LOX inh: 22.4µM; HT1080-NT tox: 23.1µM; IL-1B inflam inh: -83.5; HT1080 IDH1KD tx: 18.4µM

How did O=C(Nc1cccc(F)c1)c1ccc(-n2cncn2)c2ccoc12 do in these assays?
DT40 TDP1 CPT: inactive; DT40 TDP1 no CPT: inactive; 12-LOX inh: inactive; HT1080-NT tox: inactive; IL-1B inflam inh: inactive; HT1080 IDH1KD tx: inactive

Results for CCCCN(CCCN)c1ccc(Br)cn1 ?
DT40 TDP1 CPT: inconclusive; DT40 TDP1 no CPT: inconclusive; HT1080-NT tox: inactive; HT1080 IDH1KD tx: inactive

What do the screens show for `CCC(C)Nc1nc(-c2cccc(OC)c2O)nc2ccccc12` (stereo not drawn)?
DT40 TDP1 CPT: inconclusive; DT40 TDP1 no CPT: inconclusive; 12-LOX inh: inconclusive; HT1080-NT tox: inconclusive; IL-1B inflam inh: -74; HT1080 IDH1KD tx: inconclusive

How did COc1ccc(N2C(=O)c3ccccc3NC(=O)C2C(=O)NCc2ccco2)cc1 (stereo not drawn) do in these assays?
DT40 TDP1 CPT: inconclusive; DT40 TDP1 no CPT: inactive; 12-LOX inh: inactive; HT1080-NT tox: inactive; IL-1B inflam inh: inactive; HT1080 IDH1KD tx: inactive

How did COc1ccc(OCCn2c(C3CC(=O)N(c4ccc(F)cc4)C3)nc3ccccc32)cc1 (stereo not drawn) do in these assays?
DT40 TDP1 CPT: 16µM; DT40 TDP1 no CPT: 18µM; 12-LOX inh: inconclusive

Results for O=C(NC1CCCC1)c1nc(-c2c(F)cccc2F)oc1-c1ccccc1 ?
DT40 TDP1 CPT: inconclusive; DT40 TDP1 no CPT: inconclusive; 12-LOX inh: inactive; HT1080-NT tox: inactive; IL-1B inflam inh: inactive; HT1080 IDH1KD tx: inactive

What do the screens show for `COc1ccc(-c2nc(C#N)c(N3CCCCC3)o2)cc1OC`?
12-LOX inh: inactive

Results for Cc1nc(NCc2c(C)nn(C)c2Cl)sc1-c1ccn(CC2COc3ccccc3O2)n1 (stereo not drawn) ?
DT40 TDP1 CPT: 16µM; DT40 TDP1 no CPT: 21µM; 12-LOX inh: inconclusive
